Reference: PubChem BioAssay AID1224921 (Broad Institute, 2016)
In all, about 1,400 compounds went through this assay and about 350 (25%) were called active. Inconclusive results (about 2%) are left out. No rule for the calls is given here. Not all results are given here. Entries with a potency or affinity are not part of this list.

assay: inhibitors of Clostridioides difficile proliferation – 4-point retest, confirmation (AID 1224921); settings: Clostridioides difficile clinical isolate growth, OD600, 24 h, active compounds read low; at 30 µM unless noted;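 also: plate controls were DMSO wells for no effect and levofloxacin 16 µg/mL wells for full effect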

Max activity, inactive:
C[C@@H]1CN([C@@H](C)CO)C(=O)c2cccc(NS(C)(=O)=O)c2O[C@H]1CN(C)Cc1ccccc1 16.6%
C[C@H]1CN([C@@H](C)CO)C(=O)c2cccc(NS(=O)(=O)c3ccccc3)c2O[C@H]1CN(C)Cc1ccc(Cl)c(Cl)c1 33.4%
C[C@H](CO)N1C[C@H](C)[C@H](CN(C)Cc2ccccc2)Oc2c(NS(C)(=O)=O)cccc2C1=O 24.8%
C[C@@H]1CN([C@@H](C)CO)C(=O)c2cc(NC(=O)Nc3ccc(C(F)(F)F)cc3)ccc2O[C@@H]1CN(C)Cc1ccc(Oc2ccccc2)cc1 30.2%
C[C@@H]1CN([C@@H](C)CO)C(=O)c2cccc(NS(C)(=O)=O)c2O[C@@H]1CN(C)Cc1ccccc1 -11.2% [at 8 µM]
O=C(C[C@H]1C=C[C@H](NC(=O)c2ccncc2)[C@@H](CO)O1)Nc1ccc(-c2ccccc2)cc1 -5.7% [at 0.5 µM]
COc1ccc(COC[C@@]23Oc4ccccc4[C@@H](NC(=S)N2C)[C@H]3CO[Si](C)(C)C(C)(C)C)cc1 23.7%
O=C(C[C@H]1C[C@H]2c3cc(NC(=O)Nc4ccccc4)ccc3O[C@H]2[C@@H](CO)O1)NC1CCCC1 -20.3% [at 1.95 µM]
C[C@H]1CN([C@@H](C)CO)S(=O)(=O)c2ccc(C3=CCCCC3)cc2O[C@@H]1CN(C)Cc1cccnc1 31.2%
COc1cccc(NC(=O)N(C)C[C@H]2Oc3cc(C#CC4(O)CCCC4)ccc3S(=O)(=O)N([C@@H](C)CO)C[C@H]2C)c1 -5.35% [at 0.5 µM]
CO[C@H]1CN(C)C(=O)c2ccc(NC(=O)c3ccccc3F)cc2OC[C@@H](C)N(CC2CC2)C[C@@H]1C -8.61% [at 0.5 µM]
COc1ccc(CN(C)C[C@@H]2OCCCC[C@@H](C)Oc3ccc(NC(=O)Nc4cccc5ccccc45)cc3C(=O)N([C@@H](C)CO)C[C@H]2C)cc1 29.5% [at 8 µM]
C[C@@H]1CN([C@@H](C)CO)C(=O)c2cc(NC(=O)Nc3cccc4ccccc34)ccc2O[C@@H](C)CCCCO[C@H]1CN(C)Cc1ccccc1 42%
COc1ccc(CN(C)C[C@@H]2OCCCC[C@@H](C)Oc3ccc(NC(=O)Nc4cccc5ccccc45)cc3C(=O)N([C@H](C)CO)C[C@H]2C)cc1 17.7% [at 1.95 µM]
COc1ccc(CN(C)C[C@@H]2OCCCC[C@H](C)Oc3ccc(NC(=O)Nc4cccc5ccccc45)cc3C(=O)N([C@@H](C)CO)C[C@H]2C)cc1 25.5%
CC(C)(C)[S@@](=O)N1Cc2cc(C(=O)NCc3ccc4c(c3)OCO4)nc(-c3cccc(-c4cccnc4)c3)c2[C@H]1CCO 31.3% [at 35 µM]
O=C(C[C@@H]1C=C[C@H](NC(=O)c2cccnc2)[C@H](CO)O1)NCc1ccc(Cl)c(Cl)c1 -13.7% [at 1.95 µM]
Cc1ccc(-c2ccc3c(c2)O[C@@H](CN(C)Cc2cccnc2)[C@H](C)CN([C@@H](C)CO)S3(=O)=O)cc1 41.8%
C[C@H](NC(=O)C[C@@H]1CC[C@@H]2[C@H](COC[C@@H](O)CN2C(=O)Nc2cc(Cl)cc(Cl)c2)O1)c1ccccc1 14% [at 1.95 µM]
C[C@H](NC(=O)C[C@@H]1CC[C@@H]2[C@H](COC[C@H](O)CN2C(=O)Nc2cc(Cl)cc(Cl)c2)O1)c1ccccc1 24.8% [at 8 µM]
C[C@@H]1CN([C@@H](C)CO)S(=O)(=O)c2ccc(C#CCN(C)C)cc2O[C@H]1CN(C)C(=O)c1ccccc1F 7.9%
N#C[C@@H]1[C@@H](c2ccc(/C=C/c3ccccc3)cc2)[C@@H](CO)N1C(=O)C1CCC1 38.2% [at 35 µM]
COc1ccc(C(=O)Nc2ccc3c(c2)OC[C@H](C)N(C(C)=O)C[C@@H](C)[C@H](OC)CN(C)C3=O)cc1 -10.5%
C[C@H](CO)N1C[C@H](C)[C@@H](CN(C)S(C)(=O)=O)OCCCC[C@H](C)Oc2ccc(NC(=O)Nc3cccc4ccccc34)cc2C1=O 7.82%
COc1ccc(-c2ccc([C@H]3[C@@H](C#N)N(C(=O)C4CCCC4)[C@@H]3CO)cc2)cc1 25.1% [at 35 µM]
CCCC(=O)Nc1ccc2c(c1)C(=O)N(C)C[C@@H](OC)[C@H](C)CN(CC1CCOCC1)[C@@H](C)CO2 -8.25%
C[C@@H]1CN([C@H](C)CO)S(=O)(=O)c2ccc(C#CC3CC3)cc2O[C@H]1CN(C)Cc1ccncc1 29.7% [at 8 µM]
O=C(C[C@@H]1CC[C@H](NC(=O)CCN2CCCCC2)[C@@H](CO)O1)Nc1nccs1 -9.66% [at 1.95 µM]
C[C@@H]1CCCCO[C@H](CN(C)Cc2ccc(C(F)(F)F)cc2)[C@H](C)CN([C@@H](C)CO)C(=O)c2cc(NS(C)(=O)=O)ccc2O1 30.2%
O=C(C[C@H]1C=C[C@H](NC(=O)c2ccccn2)[C@@H](CO)O1)NCc1cc(F)cc(F)c1 -9.02% [at 8 µM]
O=C(C[C@H]1C[C@H]2c3cc(NC(=O)Nc4ccc(C(F)(F)F)cc4)ccc3O[C@H]2[C@@H](CO)O1)NCc1ccc2c(c1)OCO2 -6.78% [at 1.95 µM]
CO[C@@H]1CN(C)C(=O)c2cc(NS(=O)(=O)c3cn(C)cn3)ccc2OC[C@@H](C)N(Cc2cccc(C(F)(F)F)c2)C[C@H]1C 28.5%
Cc1noc(C)c1NC(=O)N[C@@H]1CC[C@H](CC(=O)Nc2ccc(-c3ccccc3)cc2)O[C@H]1CO 26.4%
O=C(Nc1ccc(F)cc1)Nc1ccc2c(c1)[C@H]1C[C@@H](CC(=O)N3CCCCC3)O[C@H](CO)[C@H]1O2 -19.5% [at 2.1 µM]
CCCN1C[C@@H](C)[C@@H](OC)CN(C)C(=O)c2cc(NC(=O)c3cccc(OC)c3)ccc2OC[C@H]1C -8.56% [at 0.5 µM]
